# Compound activity as filed in PubChem BioAssay.
# Compounds with a hit are over-represented: about 1.4% of the library has one in this group of screens.
# Polio RdRp inh: poliovirus RNA polymerase inhibition | 150,000 tested, 0.66% active | AID 588519 | poliovirus polymerase elongation, fluorescence polarization; active compounds read low | P03300 | % elongation, % (compound at 16.7 µg/mL); in the data active means % elongation below about 90%
# Mtb MenB inh: inhibitors of Mycobacterium tuberculosis MenB enzyme; MenB enzyme assay, absorbance read-out; inhibition, % (concentration not given with the values); 100,000 tested, 0.43% active; in the data active means inhibition above about 21%, passing the limit was not always enough
# Mtb MbtI inh: MbtI salicylate synthase inhibition. P9WFX0. purified MbtI enzyme, fluorescence intensity read-out. inhibition, % (test concentration not listed). 100,000 tested, 0.89% active. AID 493033; in the data active means inhibition mostly above about 56%, no sharp cut-off; inactive means mostly below about 77%
# Target sequence (P9WFX0 whole entry, looked up): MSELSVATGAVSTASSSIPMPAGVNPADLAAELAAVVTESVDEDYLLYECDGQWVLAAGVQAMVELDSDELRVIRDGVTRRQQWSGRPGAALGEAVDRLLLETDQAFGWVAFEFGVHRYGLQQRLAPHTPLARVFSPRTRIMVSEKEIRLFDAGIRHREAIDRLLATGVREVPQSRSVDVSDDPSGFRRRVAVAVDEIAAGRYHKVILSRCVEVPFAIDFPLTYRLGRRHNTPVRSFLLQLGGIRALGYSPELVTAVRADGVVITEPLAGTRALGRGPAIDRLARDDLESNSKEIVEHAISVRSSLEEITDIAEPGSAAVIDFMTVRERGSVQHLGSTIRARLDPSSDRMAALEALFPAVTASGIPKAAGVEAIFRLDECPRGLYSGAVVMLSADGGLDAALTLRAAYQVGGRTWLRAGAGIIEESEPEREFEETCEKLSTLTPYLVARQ
# AID504770: E. coli YBA685 growth inhibition, screen for V. cholerae RctB inhibitors. E. coli YBA685 rctB-dependent plasmid, OD600 growth, 3 h; active compounds read low. z-score (concentration not given with the values). 130,000 tested, 0.27% active; in the data active means z-score below about -2, passing the limit was not always enough
# The depositor's hits bear a star; . = no result given; ! = a repeat was not active.
SMILES,Polio RdRp inh,Mtb MenB inh,Mtb MbtI inh,AID504770
CCOC(=O)CCc1c(C)c(C#N)c2nc3ccccc3n2c1Cl,102,0,-8,-0.1
C/C(N)=C(/C#N)C(=O)CSc1n[nH]c(-c2cccs2)n1,102,-7,147,-0.65
CCn1c(SCC(N)=O)nnc1-c1cccs1,100,-10,-2,-0.4
NC(=O)C1CCN(C2CC(=O)N(Cc3ccc4c(c3)OCO4)C2=O)CC1 (configuration not stated),103,-39,86*,0.75
O=C(CSc1nc2ccccc2c(=O)[nH]1)c1ccc(O)cc1O,104,6,82*,-0.4
O=C(c1ccccc1)N1CCC(O)(c2cccnc2)CC1,101,-19,0,-0.2
CCCCCc1ccc(C(=O)CCN(C)C)cc1,103,-2,73*,-0.8
Cn1cnc(S(=O)(=O)N(Cc2ccccc2)Cc2ccccc2N2CCC(C(=O)O)CC2)c1,86*,4,-12,-0.4
CCn1nc(N)c2c(O)[nH]c(=O)cc21,40*,-54,18,0.6
COc1cccc(C2=NS(=O)(=O)N(C)C(C(=O)Nc3cccc(O)c3)=C2)c1,-16*,.,.,.
O=C(O)COc1ncnc2ccccc12,104,27*,10,0.8
Cc1ccc(-c2nnc3c4cnn(Cc5ccccc5)c4ncn23)cc1,.,.,-9,-0.6
CNc1c(C(=O)c2ccc(F)cc2)sc(N)c1C#N,102,-33,13,0.95
O=C(N1CCC(O)(c2cccnc2)CC1)C12CC3CC(CC(C3)C1)C2,101,25*,-1,1.1
Cc1ccccc1N1C(=O)Cc2ccccc2C1=O,48*,8,-6,0.1
COC(=O)C1=CN(C(CC(C)C)C(=O)OC)C=C(C(=O)OC)C1c1ccc(Br)cc1 (configuration not stated),104,1,28,2.1
O=C1CSCC(=O)N1c1ccc2c(c1)OCO2,.,.,.,-0.3
N#Cc1cccc(S(=O)(=O)N2CCCC2c2ccc3c(c2)OCCCO3)c1 (configuration not stated),104,-45,-12,-0.45
CSc1sc(Cl)c(Cl)c1S(=O)(=O)C(C)C,103,12,1,-1.1
Cc1nc2ccccc2n1-c1ccc(S(N)(=O)=O)cc1,104,7,.,1.8
O=C1c2ccccc2C(=O)N1CCc1nn2c(-c3cccnc3)nnc2s1,100,9,87*,-0.4
Cc1ccc(-c2cn3c(=S)[nH]nc3s2)cc1,100,-51,98*,0.25
O=C(CCSc1nccn1Cc1ccccc1)NC1CCCCC1,103,0,.,-0.95
O=C(O)CCc1ccc(-c2cccs2)n1-c1cccc(Br)c1,101,0,61,-0.25
COc1ccc(CCC(O)C2(O)CCCCC2)cc1 (configuration not stated),101,-18,.,1.8
SMILES,Polio RdRp inh,Mtb MenB inh,Mtb MbtI inh,AID504770
Cc1ccc(-c2n[nH]c(=S)[nH]c2=O)cc1,107,-26,30,0.3
O=C(CCN1C(=O)CCC1=O)OCC1CCCN2CCCCC12 (configuration not stated),102,-3,.,-0.5
CCOC(=O)CN=C(c1ccccc1)c1ccccc1,101,-2,.,-0.7
COCc1cc(OC(=O)N(C)C)nc(SC)n1,.,.,.,0.55
S=C(S)N1CCCCC1,.,.,.,-5.2*
CCCNC(=O)c1ccc(NC(C)=O)cc1,107,-8,.,0
COc1ccccc1OCCNc1ncnc2sccc12,104,-5,4,0.75
COC(=O)c1ccc(C2C(C#N)=C(C)NC(C)=C2C(=O)Nc2ccccc2)cc1 (configuration not stated),104,-23,193,-0.25
COc1cccc(N2C(=O)CC(Sc3nnc(C)s3)C2=O)c1 (configuration not stated),101,9,100*,-0.75
CC(=O)Oc1ccccc1C(=O)NCCC1=CCCCC1,104,-18,-471,2.1
CCOc1ccc(C(=S)N2CCCC2)cc1,103,-44,-6,2.3
COc1ccc(S(=O)(=O)N2CCC(NC(=O)NC3CCCC3)CC2)cc1,102,-14,42,-0.85
O=S(=O)(NCc1ccccc1Cl)c1cccc2nsnc12,102,-15,12,-0.2
O=C1C=CC(=O)C(c2ccc(C(=O)O)cc2)=C1,97,-3,91*,0.2
c1ccc(-c2nnc(SCCN3CCOCC3)o2)cc1,100,26*,-4,-0.2
COc1cccc(OC(=O)CSc2nnc(-c3cccs3)o2)c1,90*,.,.,.
O=C(NOC(=O)c1cccs1)c1ccccc1,101,-14,5,-2.6*
N#Cc1ccc(Sc2ccc(C#N)c(C#N)c2)cc1C#N,100,-53,100*,-0.85
CCOC(=O)C1CCCN(C(=O)CSc2ccc(NC(C)=O)cc2)C1 (configuration not stated),100,0,67*,1.5
O=C(Cn1cnc2c(nc3n2CCCCC3)c1=O)NC1CCCCCC1,102,-18,7,-2.1*
COc1ccccc1OCC(=O)Nc1cccc(Cl)c1Cl,100,.,-9,-0.65
CCN1CCN(c2ncc3c(n2)CCN(Cc2cc(F)cc(F)c2)C3)CC1,86*,.,.,.
O=C(/C=c1/[nH]c(=O)/c(=C/c2cccc(C(F)(F)F)c2)s1)c1ccco1,115,-12,-4,0.45
Nc1nc(NS(=O)(=O)c2ccccc2)ns1,.,.,.,-2.9*
O=C(O)c1ccc(C(=O)O)c(C(=O)c2ccccc2)c1,.,.,.,0.7
SMILES,Polio RdRp inh,Mtb MenB inh,Mtb MbtI inh,AID504770
Cc1ccc(S(=O)(=O)N[C@@H](Cc2ccccc2)C(=O)CCl)cc1,102,-14,64*,.
Cc1ccc(C)n1-c1cccc(C(=O)O)c1,34*,-30,.,2.5
CCOc1ccc(NC(=O)Cn2c(=O)n(C3CCCC3)c(=O)c3cc(OC)c(OC)cc32)cc1,101,7,-1,-0.1
COc1ccc(N2CCN(S(C)(=O)=O)CC2)cc1,101,40*,-2,0.6
ClCc1csc(Nc2ccccc2)n1,110,.,11,0.8
O=C1CC(c2n[nH]c(=S)o2)CN1c1ccc(Cl)cc1 (configuration not stated),99,17,82*,-0.25
Cc1ccccc1N=Cc1sc2ccccc2c1O,75,-16,-4,0.9
CCC(CC)NC(=O)CSc1nnc(-c2ccc(C)cc2)n1N,78*,-39,92,-0.5
COC(=O)/C=C/S(=O)(=O)c1ccc(Br)cc1,104,-11,100*,-2.8*
CCOC(=O)C1CCN(C(=S)c2ccccc2)CC1,103,-9,59*,-0.65
O=C(c1cnccn1)N(Cc1ccc(Cl)cc1)Cc1cc2cc3c(cc2[nH]c1=O)OCCO3,99,25*,-4,0.4
Cc1[nH]n(-c2nc3ccccc3s2)c(=O)c1C1OC(=O)c2ccccc21 (configuration not stated),93,-35,95*,0.4
CC(C)(C)c1nc(SCc2nc(-c3cccc(-n4cccc4)c3)no2)n[nH]1,102,-17,-6,-1.1
Cc1n[nH]c(=O)nc1NCC1CCCO1 (configuration not stated),.,.,.,-0.4
CCc1ccc(C2N3CC4(C)CN2CC(C)(C3)C4)cc1 (configuration not stated),99,7,-5,-0.85
